40 molecules from PubChem BioAssay (NCI) can be followed below.

The panel holds about 83,000 compounds, 20% with a hit somewhere; the sample as a whole holds those more often.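 96-well plates, one dose, 48 hours. Percent growth reported; active if below 10.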 Unmarked numbers belong to inactive results. The source made the active and inactive calls.

The assay relates to LOX IMVI melanoma. In words: NCI-60 one-dose screen, 48 h (100 = growth as untreated, 0 = no growth, -100 = all killed). As to conditions: 10 µM unless noted. The method, then: Growth inhibition of the LOX IMVI human tumor cell line is measured as a screen for anti-cancer activity. Cells are grown in 96 well plates and exposed to the test compound for 48 hours. Compounds are tested at a single concentration, which is 10^-5 M for most compounds. The reported endpoint is percent growth (GI% or GIPRCNT), where numbers from 0 - 100% represent growth inhibition, and numbers from -100% - 0 represent cell death. For example, a value of 40 represents 60% growth inhibition. A value of 0 means no net growth occurred over the course of the experiment. A value of -40 indicates 40% of cells at the beginning of the experiment died by the end of the experiment. A value of -100 means all cells are dead at the end of the experiment.
NCI-60 Human Tumor Cell Lines Screen was performed using the standard one-dose NCI protocol, which is described in more detail at https://dtp.cancer.gov/discovery_development/nci-60/default.htm.
Compounds with GIPRCNT values below 10 were considered active. Activity score was based on GIPRCNT using the following formula: […]
Score is 0 for GIPRCNT values of 100 or above, 50 for GIPRCNT values of 0, and 100 for GIPRCNT values of -100.
Consider `Cc1ccc(NC2=C(Cl)C(=O)c3nc(C)ccc3C2=O)cc1`, for which the growth was -78.2% (active).

On to `N#Cc1c(Nc2cccc(Cl)c2)sc(C(=O)c2cc3cc(Cl)ccc3o2)c1N`, for which the growth is 85.9%.

As to `COc1ccc(C2C(C#N)=C(N)Oc3c2sc2c(C)cccc32)cc1` (stereo not given), the growth is 17.2%.

Take `COc1ccc(-c2nc(NCCO)[nH]c(=O)c2C#N)cc1`: the growth is 103%.

With `c1ccc2c(-c3nc(-c4c[nH]c5ccncc45)cs3)c[nH]c2c1`, the growth was -76% (active).

With `O=c1[nH][n+](-c2ccc(Br)cc2)no1`, the growth was 7.47% (active).

As for `COc1cc(OCc2cccc(-c3ccc(C(O)c4nccs4)cc3)c2C)cc(OC)c1CNCCNC(C)=O` (stereo not given), the growth is 94.8%.

`Cn1cc(-c2cc3ncnc(Nc4ccc(CC(=O)Nc5cc(C(C)(C)C)on5)cc4)c3s2)cn1`: the growth is 25.8%.

Regarding `Cc1ccc2nc(NC(=O)CSc3nc(Cl)c(C#N)c(-c4ccccc4)n3)sc2c1`, the growth is 94.3%.

With `O=S(=O)(Nc1ccc(-c2nc(-c3cccc(OCCN4CCOCC4)c3)c(-c3ccnc(Br)c3)[nH]2)cc1)c1ccccc1`, the growth was 3.47% (active).

Turning to `Cc1cc(O)c(C2=NN(c3ccc(S(N)(=O)=O)cc3)C(c3ccccc3O)C2)cc1Cl` (stereo not given), the growth is -89.6% (active).

With `COc1cccc2c(=O)c3c(sc12)c(N1CCNCC1)nc1ccccc13`, the growth is -29.3% (active).

As to `CSc1ncccc1C(=O)OCC(=O)Nc1oc(C)c2c(C)n[nH]c(=O)c12`, the growth was 94.5%.

For the molecule `Oc1c(I)cc(I)cc1CNCCCN(Cc1ccccn1)Cc1ccccn1`, the growth is -91.7% (active).

In the case of `CCc1cccc2c3c(sc12)C(c1ccc(F)cc1)C(C#N)=C(N)O3` (stereo not given), the growth is 14.6%.

Turning to `Cc1cccc(NC2=C(Cl)C(=O)c3nc(C)ccc3C2=O)c1`, the growth was -54.6% (active).

Take `Cc1cc(O)c(C2=NN(c3ccc(S(N)(=O)=O)cc3)C(/C=C/c3ccccc3)C2)cc1Cl` (stereo not given): the growth was 18.5%.

Consider `Fc1cc(-c2nnc3n2NC(=Nc2ccc(Cl)cc2)CS3)c(Cl)cc1Cl`, for which the growth was 86.5%.

For the molecule `CCCCNC(=O)Oc1ccc(/C(=C(\C)c2ccc(Cl)cc2)c2ccc(OCCN(CC)CC)cc2)cc1`, the growth is 71.5%.

As to `Cc1ccc2sc3c(NCCN)nc4ccccc4c3c(=O)c2c1`, the growth is 15.6%.

Take `CCCCn1c(=O)c(-c2cc(-c3ccc(Cl)cc3)nc(-c3ccc(Cl)cc3)c2)cc2ccc(Cl)cc21`: the growth was 98.1%.

Consider `CCCCOc1nc2c(C)cccc2cc1-c1cc(-c2ccc(Cl)cc2)nc(-c2ccc(Cl)cc2)c1`, for which the growth is 98.3%.

In the case of `N[C@@H](Cc1ccccc1)[C@@H](O)C(=O)NCc1ccc(F)cc1`, the growth is 105%.

Take `O=C(COc1ccc(/C=C2\Cc3ccc(Cl)cc3C2=O)cc1)Nc1nc2ccccc2s1`: the growth is 72.8%.

Consider `O=C(N/N=C/[C@@H](O)[C@H](O)[C@H](O)CO)c1ccc(NC(=O)c2cccnc2)cc1`, for which the growth is 101%.

For the molecule `Cc1ccc(-c2nc(N3CCN(CC(=O)Nc4ccc(Cl)cc4)CC3)c3ccccc3n2)cc1`, the growth was 97.4%.

With `c1ccc2cc(C[n+]3ccn(CCCCCCCCCCCCn4cc[n+](Cc5ccc6ccccc6c5)c4)c3)ccc2c1`, the growth is -84.9% (active).

As for `Cc1ccc(C(=O)NN2C(=O)CSC2c2ccc(Cl)cc2)cn1` (stereo not given), the growth is 97.4%.

Turning to `COC(=O)Nc1ccc(-c2nc(-c3cccc(OC)c3)c(-c3ccnc(Br)c3)[nH]2)cc1`, the growth was 23.6%.

Consider `COc1cc2cc(Oc3ccc(NC(=O)Nc4ccc(F)c(C(F)(F)F)c4)cc3)c(C)nc2cc1OCCN1CCOCC1`, for which the growth was 12.8%.

Regarding `Cc1nc2ccccc2n1-c1ncnc2c1CC(C)c1ccccc1N2C` (stereo not given), the growth is 82.7%.

Take `O=C(S)CNC(=O)c1ccccc1`: the growth was 98.2%.

Consider `Cc1nn(-c2ccccc2)c2c1N=c1s/c(=C\c3ccc(C(F)(F)F)cc3)c(=O)n1CN2`, for which the growth is 56.7%.

`CCCCNc1nc(NN2C(=O)c3cccc4cccc(c34)C2=O)nc(-n2cnc3ccccc32)n1`: the growth is 87.4%.

With `Cc1c(C(=O)NCCN2CCOCC2)cn2ncnc(Oc3ccc(NC(=O)Nc4ccc(Cl)c(C(F)(F)F)c4)cc3)c12`, the growth was -50.5% (active).

Regarding `NCCOc1ncccc1/C=C1\C2C=CC=CC2C2C=CC(F)=CC12` (stereo not given), the growth is -22.5% (active).

On to `CC1(C)C2CC1C1(/C=N/NC(N)=S)C(C2)C(C#N)(C#N)C1(C#N)C#N` (stereo not given), for which the growth was 50.1%.

Take `CC(=O)CC[C@H]1C(=O)N[C@@H](C(C)C)C(=O)N[C@@H](Cc2cc(O)cc(F)c2)C(=O)N2CCC[C@H](N2)C(=O)O[C@H](/C(C)=C/C=C/C(=O)OC(C)(C)C)C/C=C/C=C/[C@H](O)[C@H](C)[C@H]1O`: the growth is 48.6%.

For `CCOC(=O)/C(C#N)=C\Nc1ccc2ncnc(Nc3ccc(Cl)cc3Cl)c2c1`, the growth was 87.4%.

As for `C[C@]12CC[C@@H]3c4cc(OC(F)F)c(OS(N)(=O)=O)cc4CC[C@H]3[C@@H]1CC[C@@H]2O`, the growth is 28.6%.
